# The supplement of paper PMC6555819
# Legend:
# Experiment in all cases: PBM binding z-score (relative to random genomic background probes); higher = stronger binding; sequences stand for … in GC…GCGATTGACAGCGTAGAATGAAGG
# [1] = test system: FXR:RXRa (NR concentration 270 nM, RXRa partner concentration 90 nM)
# Summary of the method: (§1)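 Antibodies against each partner of ligand-free nuclear receptor dimers (one per run) detected binding on custom Agilent 4×180K protein-binding microarrays after 1 h incubation. The double-stranded probes had 34-nt variable regions carrying direct-repeat seeds, single-nucleotide variants, half-site ablations and random human genomic background sequences. Binding z-scores, from regression-normalized fluorescence, use the random background probes as reference.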
# [2] = test system: LXRa:RXRa (NR concentration 270 nM, RXRa partner concentration 90 nM)
# Summary of the method: as §1
# [3] = test system: LXRa homodimer (NR concentration 270 nM)
# Summary of the method: as §1
# [4] = test system: LXRb:RXRa (NR concentration 270 nM, RXRa partner concentration 90 nM)
# Summary of the method: as §1
# [5] = test system: LXRb homodimer (NR concentration 270 nM)
# Summary of the method: as §1
# [6] = test system: PPARa:RXRa (NR concentration 270 nM, RXRa partner concentration 90 nM)
# Summary of the method: as §1
# [7] = test system: PPARg:RXRa (NR concentration 180 nM, RXRa partner concentration 90 nM)
# Summary of the method: as §1
# [8] = test system: PPARg:RXRa 270nM:90nM, anti-RXR (NR concentration 270 nM, RXRa partner concentration 90 nM)
# Summary of the method: as §1
# [9] = test system: PPARg:RXRa 30nM:10nM, anti-RXR (NR concentration 30 nM, RXRa partner concentration 10 nM)
# Summary of the method: as §1
# [10] = test system: PPARg:RXRa 90nM:30nM, anti-RXR (NR concentration 90 nM, RXRa partner concentration 30 nM)
# Summary of the method: as §1
# [11] = test system: PPARg:RXRa DBDmut IVT, anti-RXR (DBD mutation: RXRa K156A/R161A, NR concentration 270 nM, RXRa partner concentration 90 nM)
# Summary of the method: as §1
# [12] = test system: PPARg:RXRa IVT, anti-PPARg (NR concentration 270 nM, RXRa partner concentration 90 nM)
# Summary of the method: as §1
# [13] = test system: PPARg DBDmut:RXRa IVT, anti-PPARg (DBD mutation: PPARg1 K132A/R137A, NR concentration 270 nM, RXRa partner concentration 90 nM)
# Summary of the method: as §1
# [14] = test system: PPARg DBDmut IVT, anti-PPARg (DBD mutation: PPARg1 K132A/R137A, NR concentration 270 nM)
# Summary of the method: as §1
# [15] = test system: PPARg homodimer (NR concentration 180 nM)
# Summary of the method: as §1
# [16] = test system: PXR:RXRa (NR concentration 270 nM, RXRa partner concentration 90 nM)
# Summary of the method: as §1
# [17] = test system: PXR homodimer (NR concentration 270 nM)
# Summary of the method: as §1
# [18] = test system: RARa:RXR (NR concentration 270 nM, RXRa partner concentration 90 nM)
# Summary of the method: as §1
# [19] = test system: RARa homodimer (NR concentration 270 nM)
# Summary of the method: as §1
# [20] = test system: RARb:RXRa (NR concentration 270 nM, RXRa partner concentration 90 nM)
# Summary of the method: as §1
Sequence,PBM binding z-score [1],PBM binding z-score [2],PBM binding z-score [3],PBM binding z-score [4],PBM binding z-score [5],PBM binding z-score [6],PBM binding z-score [7],PBM binding z-score [8],PBM binding z-score [9],PBM binding z-score [10],PBM binding z-score [11],PBM binding z-score [12],PBM binding z-score [13],PBM binding z-score [14],PBM binding z-score [15],PBM binding z-score [16],PBM binding z-score [17],PBM binding z-score [18],PBM binding z-score [19],PBM binding z-score [20]
AGAATGAGGTTACCAAAGATCAGGTAAACGCTTG,1.72,5.99,-0.313,3.44,-0.454,3.43,2.76,2.77,1.12,1.9,3.32,3.43,0.874,0.666,0.758,1.64,-0.0452,2.29,0.183,2.09
CGGCAAAGTTCAAGGTAACGTAACAGAAAGCAGC,6.25,5.26,1.74,3.16,-0.0277,4.47,3.94,4.6,1.59,3.43,0.813,1.56,-1.51,-0.284,2.12,4.05,2.11,3.29,0.805,5.04
ACTTACCGGTCAACGAGGTTATAGCACGCGTATA,2.61,3.17,2.47,1.96,1.3,2.3,1.3,1.2,0.21,0.785,1.22,1.9,0.959,1.45,1.88,2.33,1.42,2.38,1.15,3.08
TCATATAGGTAAAAGGTGAAAGACGGTGTGGTAA,2.04,2.03,0.309,2.05,0.213,5.1,9.86,8.73,9.9,10.6,5.58,5.42,1.69,1.75,3.5,1.66,0.734,3.13,1.65,1.91
ATCACTAGGTAAAGATAGTTCAGTGAATGCAAAT,0.213,3.82,0.581,0.654,0.171,0.991,1.13,0.685,0.585,0.404,3.21,2.54,1.22,1.14,0.795,1.02,0.598,0.654,1.19,0.635
TATCCTAGGTCATTCAGGGGCCAGTATAGAAAGC,5.25,5.67,4.76,3.96,4.11,4.18,3.29,3.8,1.64,3.05,4.17,4.85,1.68,2.21,3.21,3.08,0.861,3.84,1.26,4.08
CAAACTAGGTCACCGGAAGCTCAAAGTCCGCATG,4.54,2.93,0.559,2.24,0.297,5.45,9.51,7.22,5.15,7.39,8.73,9.13,6.78,2.89,2.58,1.9,0.365,3.19,1.19,4.38
GCATATAGGTAATACAAGGTGCAAGTCCGATTGT,-0.133,-0.156,-0.264,-0.333,-0.455,0.617,0.975,0.986,0.152,0.648,3.88,2.81,0.731,0.109,0.579,-0.0713,0.191,0.538,0.49,-0.282
ATATGTAGTTTAAGGGTCATTCAGGTTGGTTCGC,4.61,4.11,2.99,4.07,1.53,5.03,6.25,6.64,5.02,6.74,1.53,3.45,1.66,1.44,3.5,5.01,3.06,4.34,2.87,3.42
TTACCAAGGTGAGCTGAGGTCGATGATCCAACTC,2.13,0.545,-0.604,0.0564,-1.26,1.2,0.288,0.701,-0.265,0.0498,0.764,2.27,-0.223,-0.4,-0.24,3.58,-0.352,1.23,-0.656,1.72
CCTATTAGTTGACCATAAGCGCAACCGAAGCTCG,0.497,0.827,0.899,1.04,1.41,0.528,0.326,0.456,0.0964,0.123,0.822,0.118,1.15,0.388,2.28,0.436,1.11,0.706,2.45,0.701
CATACAGGGTCAGCTTGGCCAGAGTAGGGACGGC,4.12,2.73,-0.212,1.86,0.138,4.1,2.78,2.88,0.385,1.57,1.04,2.5,0.91,0.462,1.09,2.01,-0.3,2.93,0.544,3.99
CGTCCAAGGTCAGAAGGTCAGTGAAAGCGACGTG,5.88,4.43,0.719,3.22,-0.0292,5,3.62,4.51,0.861,3.11,2.28,3.06,0.15,-0.646,3.82,4.48,0.822,5.89,1.32,5.45
ACCTACGGGTCAACGAGGTTATAGCACGCGTATA,6.4,4.83,0.64,3.98,0.188,5.36,4.44,4.86,1.47,3.68,1.41,2.79,0.196,0.0693,3.53,5.22,3.27,5.3,0.837,4.05
ATCTCTAGGTTACCAAGTTCAGTGAATGCCGAAC,0.872,1.95,1.86,1.47,1.16,2.15,1.82,1.97,0.559,0.955,4.8,4.07,1.25,1.33,1.15,3.34,4.37,1.46,1.16,2.31
CGTCCAAGGTCAGGAGGTCAGTGAAAGCGACGTG,6.23,4.55,1.15,3.64,-0.0727,5.43,4.93,5.41,1.89,4.06,2.95,3.93,-0.53,-1.29,5.26,4.65,1.1,6.11,1.5,5.52
GCTTACGGGACAAAGGTTATAGCATGAATAGAAT,1.23,1.56,0.265,2.04,-0.135,4.42,7.78,7.39,6.27,8.27,1.28,3.13,0.314,1.06,1.03,1.57,0.222,2.59,0.238,1.81
GCTCTTAGTTGAAAGGGCAACCGAATGATTCTCG,0.354,0.538,0.194,0.812,-0.185,1.77,0.987,2.26,0.632,1.71,0.37,0.474,0.11,-0.335,0.85,0.654,-0.0314,1.47,-0.318,2.08
CCAACTGGGGCAGAAAGGTTACCATACCATCCGG,0.267,0.782,0.0649,1.12,-0.79,2.53,2.29,2.56,0.915,2.11,3.25,3.34,0.0349,-0.823,0.624,1.1,0.0955,1.98,-0.139,2.03
AGAACGAGGGCACGCTGAGTTGATTGCAGAGTAG,0.793,0.4,-0.818,-0.114,-1.35,1.94,1.71,1.83,0.402,1.15,4.08,3.53,0.256,0.126,0.222,1.56,-0.0942,0.717,-0.751,2.36
CGTCCAAGATCAGAGAGGTCAGTGAATGCCGAGT,1.64,2,1.44,1.92,0.00137,2.52,0.376,0.581,0.00146,0.0792,0.179,0.0749,-0.351,-0.769,2.69,3.22,2.06,3.09,1.49,2.95
CTACCAAGGTGAACAAGGTCGTTGCTTACTATTC,1.51,1.61,0.37,2.11,-0.314,2.55,0.964,1.34,-0.119,0.845,2.88,2.58,0.0347,-0.195,1.15,3.08,1.88,2.64,-0.135,2.23
AGAATGAGGATACCAAAGATCAGGGAAACGCTTG,0.11,-0.468,-0.437,-0.336,-0.365,-0.155,0.826,0.344,0.225,0.512,0.148,0.0598,0.131,-0.145,-1.29,-0.349,-0.0472,-0.216,-0.258,-0.0511
AGAATGAGGATATACGTAGATCAGGGAAGAAAGT,-0.224,-0.666,-0.354,-0.479,-0.429,-0.509,0.977,-0.177,0.217,-0.000713,-0.138,-0.218,0.0706,0.805,0.0264,-0.403,-0.147,-0.363,0.32,-0.448
CCTATTAGTTGACCATAAGGGAAACCGAAGCTCG,0.0135,0.118,0.818,0.349,0.904,0.126,0.419,0.639,0.332,0.381,0.672,0.217,0.925,1.02,2.22,0.326,0.761,0.517,2.53,0.497
GCTTGTAGATCAAGGTTAAGAATGACTAAGCTAA,0.096,0.324,-0.618,0.368,-0.604,1.37,1.3,1.95,0.416,1.72,1.74,0.924,0.367,0.28,-0.624,0.546,-0.428,0.94,-0.617,0.932
GATACAGGGTTAAGGCCAGAGTACGCGTATTGAT,1.24,0.758,-0.124,0.741,-0.621,2.23,1.45,1.5,0.167,0.884,0.369,1.16,0.272,-0.564,0.996,0.615,0.108,1.28,0.426,1.7
CGTAAAAGTTCAAGGTAACGTAACAGAAAGCAGC,5.78,5.24,2.41,3.04,1.2,4.35,2.48,3.11,1.09,1.91,0.129,1.62,1.87,1.28,2.19,3.49,1.82,2.92,1.29,4.99
